In PubChem BioAssay AID504333 (National Center for Advancing Translational Sciences (NCATS), 2011):
The campaign covered roughly 360,000 compounds. About 16,000 (4.4%) were called active. A call without a number means that no potency is given here. Another 9% or so got no clear call; they are omitted. The call rests on the fitted dose curve; in most records, active means well fitted inhibition curve with a large enough effect; inconclusive means small, poorly fitted or top-dose-only effect; inactive means no such curve, though single readings can be large or run the other way. The full list was thinned out, with actives kept by preference.

The compounds below were run against Bromodomain adjacent to zinc finger domain protein 2B (Homo sapiens) (UniProt Q9UIF8) (assay: qHTS Assay for Inhibitors of BAZ2B). Conditions: AlphaScreen BAZ2B-H3K14Ac peptide displacement; series mostly up to 114 µM.
Description: BAZ2B (bromodomain adjacent to zinc finger domain, 2B) belongs to a family of ubiquitously expressed bromodomain containing proteins, which biological function has not yet been elucidated. […] The interaction of BAZ2B with ISWI mediated by the BAZ1 motif has recently been described. […] The protocol is based on the AlphaScreen (PerkinElmer) displacement assay developed by NCGC [5], but uses the peptide ligand Biot-H3K14Ac, a high affinity binding partner for BAZ2B, in an AlphaScreen format. Although AlphaScreen has significant advantages with its utility in a variety of epigenetic target assays, the primary screening data provided in this deposition should be used with caution due to the prevalence of screening artifacts. The top compound concentration tested was 110uM in this assay, which increases number of actives and potential artifacts. An AlphaScreen counterscreen is highly recommended to be run against any putative actives to eliminate non-specific artifacts. Alternatively, one can use other AlphaScreen assays in PubChem to filter out promiscuous hits. Eberharter, A. et al. ACF1 improves the effectiveness of nucleosome mobilization by ISWI through PHD-histone contacts. The EMBO journal 23, 4029-4039. 2004. PMID: 15457208 [2] Jones, M.H. et al. A novel family of bromodomain genes. Genomics 63, 40-45. 2000. PMID: 10662543 [3] Yasgar, et al. Compound Management for Quantitative High-Throughput Screening. JALA. 2008 Apr;13(2):79-89. PMID: 18496600 [4] Inglese, et al. Quantitative high-throughput screening: a titration-based approach that efficiently identifies biological activities in large chemical libraries. Proc Natl Acad Sci. 1;103(31):11473-8. 2006. PMID: 16864780 [5] Quinn et al. A chemiluminescence-based method for identification of histone lysine methyltransferase inhibitors. Mol Biosyst 6(5): 782-8. 2010. PMID: 20567762 [6] Baell,Holloway. New substructure filters for removal of pan assay interference compounds (PAINS) from screening libraries and for their exclusion in bioassays. J Med Chem. 53(7):2719-40. 2010. PMID: 20131845 NIH Molecular Libraries Probe Production Network [MLPCN] NIH Chemical Genomics Center [NCGC] Structural Genomics Consortium (SGC) NIH Grant: 5U54 MH084681-02
To each well of a 1,536w plate, 2ul of BAZ2B protein (final 50nM) and 1ul biotinylated histone peptide acetylated at Lys14 [b-H3(5-23)K14Ac] (final 50nM) were added in 1x PBS buffer, pH 7.4, containing 0.01% Tween-20, using a nanoliter dispenser. Formation of a protein-peptide complex proceeded at room temperature for 30 min. A Kalypsys pin-tool was employed to transfer 23 nL of library compound solution in DMSO to each well. Following a 30 min incubation of the protein-peptide complex with compounds at room temperature, a mixture of 40 ug/mL each streptavidin-coated donor and nickel chelate acceptor AlphaScreen beads (final 10 ug/mL) were added in a 1ul dispense for a final volume of 4ul. A brief centrifugation followed (1000rpm, 1 min) and were then incubated protected from the light for 20 min at room temperature. Plates were read on an EnVision multilabel plate reader using the 1,536 plate HTS AlphaScreen aperture (excitation time 80 ms, measurement time 240 ms).
Further: nearly all actives have a fitted effect of over 60% in size.
Potency means the concentration at half of the fitted maximal effect.

Sequence of Bromodomain adjacent to zinc finger domain protein 2B (Homo sapiens) (Q9UIF8 whole entry, looked up, the tested form may be a part): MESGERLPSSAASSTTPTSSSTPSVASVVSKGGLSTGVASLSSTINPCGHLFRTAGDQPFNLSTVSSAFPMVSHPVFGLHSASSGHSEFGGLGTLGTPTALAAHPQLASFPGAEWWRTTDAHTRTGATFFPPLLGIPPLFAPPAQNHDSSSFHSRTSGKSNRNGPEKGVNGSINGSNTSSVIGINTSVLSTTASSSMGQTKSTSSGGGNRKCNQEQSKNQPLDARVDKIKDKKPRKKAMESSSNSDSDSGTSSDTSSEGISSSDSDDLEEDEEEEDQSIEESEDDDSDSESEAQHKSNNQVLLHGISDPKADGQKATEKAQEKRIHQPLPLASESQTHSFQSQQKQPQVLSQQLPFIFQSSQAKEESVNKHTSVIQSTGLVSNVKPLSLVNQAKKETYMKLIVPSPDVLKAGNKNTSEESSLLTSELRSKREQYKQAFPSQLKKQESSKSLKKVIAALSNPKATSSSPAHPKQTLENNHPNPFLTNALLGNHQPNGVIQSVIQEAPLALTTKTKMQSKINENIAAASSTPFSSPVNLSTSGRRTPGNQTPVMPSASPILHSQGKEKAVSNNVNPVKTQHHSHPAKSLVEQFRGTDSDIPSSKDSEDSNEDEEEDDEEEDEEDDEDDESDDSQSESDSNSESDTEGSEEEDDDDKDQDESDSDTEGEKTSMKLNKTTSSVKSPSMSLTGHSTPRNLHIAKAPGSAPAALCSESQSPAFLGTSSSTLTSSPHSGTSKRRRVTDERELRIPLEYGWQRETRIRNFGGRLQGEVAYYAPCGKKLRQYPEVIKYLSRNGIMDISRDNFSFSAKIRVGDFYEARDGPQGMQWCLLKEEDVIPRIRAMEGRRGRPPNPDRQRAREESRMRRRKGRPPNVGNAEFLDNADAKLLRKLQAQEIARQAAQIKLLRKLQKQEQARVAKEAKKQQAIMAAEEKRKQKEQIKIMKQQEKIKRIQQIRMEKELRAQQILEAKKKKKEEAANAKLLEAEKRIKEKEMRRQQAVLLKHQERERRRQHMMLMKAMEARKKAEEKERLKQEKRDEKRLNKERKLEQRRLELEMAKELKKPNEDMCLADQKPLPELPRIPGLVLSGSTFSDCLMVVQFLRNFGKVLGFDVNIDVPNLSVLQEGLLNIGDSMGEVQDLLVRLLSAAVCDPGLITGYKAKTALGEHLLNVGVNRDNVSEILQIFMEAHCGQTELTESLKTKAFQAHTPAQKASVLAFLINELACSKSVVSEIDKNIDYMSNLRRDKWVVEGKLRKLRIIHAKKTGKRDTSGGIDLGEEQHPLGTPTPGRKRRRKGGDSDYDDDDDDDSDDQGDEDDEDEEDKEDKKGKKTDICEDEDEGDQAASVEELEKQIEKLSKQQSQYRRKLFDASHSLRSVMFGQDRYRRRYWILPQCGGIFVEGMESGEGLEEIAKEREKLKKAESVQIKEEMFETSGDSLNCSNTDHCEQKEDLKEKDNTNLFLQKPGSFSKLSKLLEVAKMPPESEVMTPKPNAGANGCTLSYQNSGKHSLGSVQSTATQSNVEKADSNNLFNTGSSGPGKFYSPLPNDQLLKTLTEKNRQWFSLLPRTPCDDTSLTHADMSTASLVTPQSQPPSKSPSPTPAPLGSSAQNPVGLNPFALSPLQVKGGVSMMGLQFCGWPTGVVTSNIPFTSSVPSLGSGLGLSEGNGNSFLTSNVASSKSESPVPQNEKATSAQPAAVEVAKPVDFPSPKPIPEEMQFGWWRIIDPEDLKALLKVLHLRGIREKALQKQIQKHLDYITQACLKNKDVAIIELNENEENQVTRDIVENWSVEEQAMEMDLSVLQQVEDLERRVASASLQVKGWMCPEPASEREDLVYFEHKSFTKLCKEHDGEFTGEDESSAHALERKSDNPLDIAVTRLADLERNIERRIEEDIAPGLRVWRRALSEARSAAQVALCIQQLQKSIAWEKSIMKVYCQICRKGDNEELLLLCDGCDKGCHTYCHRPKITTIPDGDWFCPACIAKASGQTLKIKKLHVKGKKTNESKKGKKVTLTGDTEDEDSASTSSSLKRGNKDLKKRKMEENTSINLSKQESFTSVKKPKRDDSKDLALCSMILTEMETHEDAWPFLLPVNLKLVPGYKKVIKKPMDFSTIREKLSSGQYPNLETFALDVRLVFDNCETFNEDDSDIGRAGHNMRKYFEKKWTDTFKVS

SMILES | Potency
CC[C@@H](C)[C@@H](C(=O)N1CCN(C(=O)OC(C)(C)C)CC1)n1cc(CCC(=O)O)nn1 | inactive
NC(=O)c1c(Nc2nc3c(F)cccc3s2)sc2c1CCCC2 | inactive
COc1ccc(NC(=O)CSc2nnc(-c3cccs3)n2Cc2ccco2)cc1OC | inactive
Cc1cc(Nc2cccc(C(F)(F)F)c2)nc2ccc(NC(=O)c3ccc(=O)[nH]c3)cc12 | inactive
Cc1ccccc1CSc1nnc(-c2cccnc2)n1N | inactive
COc1ccc(N2CCN(C(=O)c3ccc4c(Cl)c5c(nc4c3)CCCC5)CC2)cc1 | inactive
CCOc1ccccc1N(C)C(=O)c1cc2c(s1)-c1ccccc1OC2 | inactive
COc1ccc(CCNC(=S)N2CCN(S(=O)(=O)c3ccc(Cl)cc3)CC2)cc1 | inactive
CC(C)C(=O)Nc1nc2c(s1)CC(C(C)(C)C)CC2 (stereo unspecified) | inactive
O=C(Nc1nnc(C2CC2)s1)c1ccccn1 | 5.62 µM (active)
COc1ccc(Cn2ccc3nc(C)c(C(=O)Nc4ccc(C)c(F)c4)cc3c2=O)cc1 | inactive
CC(=O)N1C(=O)/C(=C2\SC(=S)N(NC(=O)c3ccc(O)cc3)C2=O)c2ccccc21 | 39.8 µM (active)
CC1(C)NC(=O)N(CCOc2cccc(Oc3ccccc3)c2)C1=O | inactive
O=c1[nH]n2c(=O)c3c([nH]c2c1N=Nc1ccccc1)CCC3 | 39.8 µM (active)
Cc1ccc(CN2CCC(CNC(=O)c3cnn(-c4ccc(C)cc4)c3C3CCN(C(=O)OC(C)(C)C)CC3)CC2)cc1 | inactive
O=C(NCc1ccc(F)cc1)c1ccc(Cn2c(SCc3ccc(F)cc3)nc3cccnc32)cc1 | inactive
O=c1oc2c(CN3CCCCC3)c(O)ccc2c2c1CCCCC2 | inactive
CCCn1c2ccccc2c2cnn(CC(=O)NCC3CCN(Cc4ccc(C)cc4)CC3)c(=O)c21 | inactive
Cc1ccc(C)c(CNC(=O)c2cc3ccccn3n2)c1 | inactive
CCOCCc1nn2c(=O)cc(COC(=O)CNC(=O)c3ccc(C(C)(C)C)cc3)nc2s1 | inactive
COc1ccc(-c2nn(-c3ccccc3)cc2/C=C2/SC(=S)N(CCCC(=O)O)C2=O)c(C)c1 | 50.1 µM (active)
Cc1ccccc1C(=O)Nc1cc(C)c(O)c(-c2nc3ccccc3o2)c1 | inactive
Clc1ccc(N/N=C/c2cccs2)nn1 | 50.1 µM (active)
CC1CCCCN1CC(=O)N1CCCc2c1c(=O)oc1ccc(OCc3ccccc3)cc21 (stereo unspecified) | inactive
O=C(Nc1nc(-c2ccco2)c(-c2ccco2)s1)c1ccco1 | 44.7 µM (active)
CC(=O)NCC(=O)N1CCCC(C(=O)c2ccc3c4c(cccc24)CC3)C1 (stereo unspecified) | inactive

SMILES | Potency
CCOc1cc(-c2nnc(SCC(=O)NC3CCCCC3)nc2-c2ccc(OC)c(OCC)c2)ccc1OC | 79.4 µM (active)
Cc1c(-c2nc(-c3ccc4c(c3)OCO4)no2)nnn1-c1ccc(Br)cc1F | inactive
COc1ccc(N2CCN(C(=O)/C(C#N)=C/c3ccccc3)CC2)cc1 | 50.1 µM (active)
COc1cccc(Cn2c(SCc3ccc(C(=O)N4CCC(C)CC4)cc3)nc3ccncc32)c1 | 22.4 µM (active)
COC(=O)c1cnc(Nc2cc(C)ccc2OC)c2ccccc12 | inactive
Cc1cc(NC(=O)CSc2nc3cc(Cl)ccc3c(=O)n2Cc2ccco2)no1 | inactive
COc1ccc2nc(SCc3ccccc3)nc(C)c2c1 | inactive
CCOC(=O)c1c(NC(=O)c2cc(CC)on2)sc(C(C)=O)c1C | inactive
CCOc1ccc(CNC(=O)c2ccc(CS(=O)c3ccccc3)o2)cc1 (stereo unspecified) | inactive
Cc1ccc(-n2nc(C)c3c(C)cc(=O)n(CC(=O)Nc4ccc(C(C)C)cc4)c32)cc1 | inactive
COC(=O)c1ccc(NC(=O)CCc2c(C)nc3c(c(C)nn3-c3ccc(C)cc3)c2C)cc1 | inactive
COc1cccc(C(=O)Nc2ccc(N3CCCC3)cc2)c1 | 31.6 µM (active)
COc1ccc(Cl)cc1NC(=O)CN(C)Cc1ccc(OC)c(OC)c1 | 20 µM (active)
CCOC(=O)N1CCc2c(sc3c2C(=O)NC(c2ccccc2F)N3)C1 (stereo unspecified) | inactive
CCn1c(=O)c(=O)n(CC)c2cc(N3CCCCC3)c(NC(=O)c3cccc(F)c3)cc21 | inactive
CCc1nnc2c3ccccc3nc(N3CCN(c4ccc(C)cc4C)CC3)n12 | inactive
CCN(CC)S(=O)(=O)c1ccc2c(c1)N(CC(=O)NCC(C)c1ccccc1)C(=O)CO2 (stereo unspecified) | inactive
CCCNC(=O)C(CC)n1nc(CC)n2c(cc3oc(C)cc32)c1=O (stereo unspecified) | inactive
C#CCOCCOCCOCCNc1nc(N2CCN(C(=O)C(Cc3ccc(O)cc3)n3cc(C(N)CC(C)C)nn3)CC2)nc(N2CCN(C(=O)C(Cc3ccc(O)cc3)n3cc(C(N)C(C)CC)nn3)CC2)n1 (stereo unspecified) | 56.2 µM (active)
Cc1ccc(C(=O)NC(=S)Nc2ccc(N3CCOCC3)cc2)cc1 | 14.1 µM (active)
CCc1ccc(CN(Cc2ccco2)C(=O)COc2ccc(Cl)c(C)c2)cc1 | inactive
Cc1ccc(/C=N/NC(=O)c2cc3ccccc3cc2O)o1 | inactive
COc1cccc(OC)c1OCCN1CCN(C(=O)c2ccco2)CC1 | inactive
COc1ccc(-c2nc(C)c(CCNC(=O)c3ccc(C(F)(F)F)cc3)s2)cc1OC | inactive
O=C(Nc1c(-c2ccc(F)cc2)nc2ccccn12)c1cccc(F)c1 | inactive
CN(C)c1ccnc2sc3c(=O)n(Cc4ccccc4)cnc3c12 | inactive

SMILES | Potency
Cc1sc2ncn(CC(=O)N3CCN(c4ccc(F)cc4)CC3)c(=O)c2c1S(=O)(=O)N1CCN(c2ncccn2)CC1 | inactive
Cc1cc2[nH]ncc2cc1NC(=S)NC(=O)c1ccccc1 | inactive
COc1ccc(S(=O)(=O)N2CCCCC2)cc1C(=O)NC1CCS(=O)(=O)C1 (stereo unspecified) | inactive
Cc1ccccc1CNC(=O)CCc1cn(Cc2ccccc2C)c2ccccc12 | inactive
Cc1ccccc1CNC(=O)c1cccc(NC(=O)c2nsc3ccccc23)c1 | inactive
CCN(CC)CCN(C(=O)c1ccc(S(=O)(=O)N2CCOCC2)cc1)c1nc2cc3c(cc2s1)OCCO3 | inactive
O=C(O)CCC(=O)N(Cc1ccccc1)Cc1ccccc1 | inactive
O=C(Cn1ncc2c3ccccc3n(Cc3ccccc3)c2c1=O)NC1CCCCCC1 | inactive
O=C(Nc1ccc(-n2ccnc2P(=O)(O)c2ccccc2)cc1)c1ccccc1Br | 44.7 µM (active)
CCC(=O)Nc1sc(C(=O)Nc2ccccc2)c(C)c1C(=O)OC | inactive
O=C(CN1CCN(S(=O)(=O)/C=C/c2ccccc2)CC1)NC(=O)NCc1ccco1 | 50.1 µM (active)
Cc1ccc2nc(CN3CCN(S(=O)(=O)c4ccc(C)c(C)c4)CC3)oc2c1 | inactive
COc1ccc(NC(=S)NCC2CCN(c3ccc(OC)cc3)C2)cc1 (stereo unspecified) | 31.6 µM (active)
CC(C)CNC(=O)C(=O)Nc1ccc(N(C)C)cc1 | inactive
COc1cccc(NC(=O)C2CCN(c3cc(C)nc4c(-c5ccc(Cl)cc5)c(C)nn34)CC2)c1 | inactive
Cc1ccc(CNC(=O)CSC2=Nc3ccccc3C3=NC(C)C(=O)N23)cc1 (stereo unspecified) | inactive
CN(Cc1ccccc1)C(=O)CCS(=O)(=O)c1cc(Br)cc2c1N(C(=O)C1CC1)CC2 | inactive
CCN(CC(=O)Nc1cc(Cl)ccc1C)C(=O)CSCc1ccc(C)cc1 | inactive
Cc1cccc(C(=O)Nc2ccc(-c3nc4ccccc4s3)c(C)c2)c1 | inactive
Cc1ccc(NC(=O)CCCn2c(=O)c3cccn3c3ccccc32)cc1Cl | 50.1 µM (active)
CSC1=N/C(=C\C=C\c2cccs2)C(=O)S1 | 11.2 µM (active)
O=C1Cc2cc(S(=O)(=O)Nc3ccc(OC(F)(F)F)cc3)cc3c2N1CCC3 | inactive
CCOC(=O)Cc1csc(NC(=O)CSc2nc(C)cc(=O)[nH]2)n1 | 50.1 µM (active)
COc1ccc(-c2nn(-c3ccccc3)cc2/C=C\C(=O)N2CCOCC2)cc1[N+](=O)[O-] | inactive
Cc1ccc(-c2nc(SCC(=O)Nc3ccccc3OC(F)F)c3c(C)c(C(=O)O)sc3n2)cc1 | 44.7 µM (active)
COc1ccc(NCCc2ccccn2)cc1 | 56.2 µM (active)

SMILES | Potency
CCOc1ccc(NC(=O)C2CCN(S(=O)(=O)c3cc(-c4noc(C)n4)ccc3C)CC2)cc1 | inactive
O=C(Cn1c(=O)n(Cc2ccccc2)c(=O)c2sc3ccccc3c21)Nc1ccccc1F | inactive
O=C(Nc1cc(Cl)cc(Cl)c1)c1ccc2c(c1)N(Cc1cccc(Cl)c1)C(=O)c1ccccc1S2=O (stereo unspecified) | inactive
CCc1ccc(N(CC)C(=O)CCn2cnc3onc(-c4ccc(F)cc4)c3c2=O)cc1 | inactive
Cc1ccc(NC(=O)Cn2c(=O)n(-c3ccccc3)c(=O)c3c4c(sc32)CCCC4)cc1 | inactive
Cc1c(C)n(Cc2ccc(Cl)cc2)c2ccc(C(=O)N3CCN(c4ccccc4F)CC3)cc12 | inactive
Cc1ccc(CSCC(=O)N(C)CC(=O)Nc2ccc(C)cc2)cc1 | inactive
CCOc1ccc(-n2c(O)c(/C=N/Nc3nc(C)cc(C)n3)c3ccccc3c2=O)cc1 | inactive
Nc1scc[n+]1Cc1cccc2cccnc12 | inactive
Cc1nn(-c2ccccn2)c2c1C(c1ccncc1)C1=C(CC(C)(C)CC1=O)N2 (stereo unspecified) | inactive
Cn1c(SCC(=O)N2CCCc3ccccc32)ncc(C(=O)Nc2ccc(F)cc2)c1=O | inactive
COc1ccc(-c2nnc(SCC(=O)c3ccco3)n2-c2ccccc2)cc1 | inactive
COc1ccc(NC(=O)CSc2nc3ncccc3[nH]2)c(OC)c1 | inactive
COC(=O)c1cccc(Cn2nnc3sc4c(c3c2=O)CCC(C(C)(C)C)C4)c1 (stereo unspecified) | inactive
O=C(Nc1ccc(Oc2ccccc2)cc1)C1CCN(S(=O)(=O)c2ccc(Cl)cc2)CC1 | inactive
Cc1ccc(S(=O)(=O)c2nc(NCCCn3ccnc3)sc2Cl)cc1 | inactive
Cc1cccc(C2=N/C(=C/c3cccs3)C(=O)O2)c1 | inactive
CCOc1cccc(CC(=O)N2CCc3c([nH]c4ccccc34)C2c2ccc(OC)cc2)c1OCC (stereo unspecified) | inactive
CCOc1ccc(S(=O)(=O)NCCCn2ccnc2)cc1NC(C)=O | inactive
COc1ccc(/C=C2/C(=O)OCc3cc(OC)c(OC)cc32)c(OC)c1 | inactive
CC(C)c1ccc(NC(=O)C2CCN(c3nc(-c4ccc(C(C)C)cc4)no3)CC2)cc1 | inactive
CCc1ccc(CN(Cc2ccco2)C(=O)c2ccccc2Cl)cc1 | inactive
Cc1cccc(-c2nnc(SCC(=O)N3CCCc4ccccc43)o2)c1 | inactive
